# Assay outcomes from PubChem BioAssay.
# 14-3-3g Raf: modulators of human 14-3-3 gamma - Raf peptide interaction; P61981; FP, 14-3-3gamma / TMR-pS259-Raf peptide binding; inhibition, % at 40 µM; 0.19% of 160,000 active; AID 422; in the data active = inhibition above about 30%;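 also: 0% = protein plus tracer without compound and 100% = blank with tracer alone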
# Target sequence (P61981 whole entry, looked up): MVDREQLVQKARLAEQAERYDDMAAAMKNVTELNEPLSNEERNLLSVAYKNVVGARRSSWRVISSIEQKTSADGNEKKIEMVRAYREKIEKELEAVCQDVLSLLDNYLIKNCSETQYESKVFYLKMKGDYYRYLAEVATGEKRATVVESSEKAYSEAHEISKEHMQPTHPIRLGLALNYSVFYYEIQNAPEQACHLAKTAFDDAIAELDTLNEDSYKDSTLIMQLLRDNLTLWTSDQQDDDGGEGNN
# Numbers without * were called inactive; + = active, no number. This excerpt belongs to a sample that is enriched for hits.
SMILES,14-3-3g Raf
CN1c2c(ccc3ccccc23)C(C)(C)C12C=Cc1cc([N+](=O)[O-])ccc1O2 (stereo not drawn),-364.7
O=C1c2ccccc2C(=O)N1Cc1ccc2[nH]c3c(c2c1)CCCC3,-4.4
COc1cc(C2Oc3ccccc3C3CC(c4ccccc4)=NN32)ccc1OC(C)=O (stereo not drawn),-9.3
O=C(O)c1c(Cl)nc(Cl)c([N+](=O)[O-])c1Cl,2.7
CCCn1nnnc1NCc1ccccc1OCc1ccccc1F,1.7
CC(C)C(C(=O)Nc1cc(C(F)(F)F)ccc1Cl)N1C(=O)c2ccccc2C1=O (stereo not drawn),11.2
Clc1ccc(-c2noc(C34CC5CC(CC(C5)C3)C4)n2)cc1,13.8
CC(=O)CSc1nc2c(c(=O)[nH]c(=O)n2C)n1CC(N)=O,1.4
CC(=O)N1CCc2cc(S(=O)(=O)NC(C(=O)NC3CCCCCC3)C(C)C)ccc21 (stereo not drawn),-1.8
CCCCSc1nnc2c(n1)OC(c1cccnc1)Nc1ccc(Br)cc1-2 (stereo not drawn),-34.3
COc1ccc(-n2c(=O)[nH]cc(C(=O)Nc3ccc4c(c3)OCCO4)c2=O)cc1,-10.5
NS(=O)(=O)c1ccc(NC2=C(Cl)C(=O)N(Cc3ccccc3)C2=O)cc1,-13.7
Cc1c(Cl)cccc1N1C(=O)C2CCCCC2C1=O (stereo not drawn),0.7
O=C(O)c1cccnc1SC1CC(=O)N(c2ccc(N3CCOCC3)cc2)C1=O (stereo not drawn),30.3*
COc1ccc(S(=O)(=O)NCCC(=O)NCc2cccs2)cc1,-5.1
O=C1c2cccc3c(N4CCCCC4)ccc(c23)C(=O)N1CCCO,-17.9
O=C1CCCC2=C1C(c1ccccc1)c1c(nc(SCc3ccccc3)[nH]c1=O)N2 (stereo not drawn),-6.5
CCc1ccc(C2Nc3ccc(Br)cc3-c3nnc(SC)nc3O2)cc1 (stereo not drawn),0.4
CC(=O)Oc1ccc2ccccc2c1C=Nc1cc([N+](=O)[O-])ccc1C,87.0*
COC(=O)c1ccc(N=Cc2c(OC(=O)c3cccc([N+](=O)[O-])c3)ccc3ccccc23)cc1,3.2
COC(=O)c1ccc(C2C3=C(Nc4c2c(=O)[nH]c(=O)n4C)c2ccccc2C3=O)cc1 (stereo not drawn),-65.0
Cc1ccc2nc(C)cc(OCC(=O)O)c2c1,-6.0
O=c1c2cc3c(cc2[nH]c(=S)n1C1CCCC1)OCO3,-2.8
CC1CCCN(C(=O)C2(S(=O)(=O)c3ccc(Cl)cc3)CC2)C1 (stereo not drawn),-1.0
CCN(CC)c1ccc(N=C2C(=O)Nc3ccccc32)cc1,-36.4
SMILES,14-3-3g Raf
CC(=O)OCCNc1ccc2noc3c2c1C(=O)c1ccccc1-3,+
O=C(Nc1ccc2c(c1)C(=O)c1ccccc1C2=O)c1ccc(Br)cc1,-17.5
Cn1nnc2cc(C(=O)Nc3cccnc3)ccc21,2.5
O=C1c2cccc3c(Cl)ccc(c23)C(=O)N1c1ccccc1,-4.0
O=C1C2CCCCC2C(=O)N1c1ccc(Oc2ccc(Br)cc2)cc1 (stereo not drawn),2.8
O=C(Nc1cccc(F)c1)c1cc(S(=O)(=O)NCc2ccccc2)ccc1F,-0.7
CCSc1nnc2c(n1)OC(c1ccccc1Cl)Nc1ccccc1-2 (stereo not drawn),98.3*
CCC1CCCCN1CCNS(=O)(=O)c1ccc2c(c1)CCN2C(=O)C1CCC1 (stereo not drawn),51.6*
Fc1ccccc1C1C=C(c2ccc(Br)s2)Nc2nc3ccccc3n21 (stereo not drawn),-107.1
O=C(Sc1cccc2cccnc12)c1ccc([N+](=O)[O-])cc1,-3.4
O=C(O)c1cc(N2Cc3ccccc3C2)ccc1O,80.7*
COc1cccc(N2C(=O)C(N3C(=O)c4ccc([N+](=O)[O-])cc4C3=O)C2c2cccs2)c1 (stereo not drawn),10.8
Cc1cccc(C)c1OCC(=O)Nc1sc2c(c1C#N)CCCC2,-14.3
Fc1ccccc1C1C=C(c2cccs2)Nc2nc3ccccc3n21 (stereo not drawn),-77.6
CC1=C(C(=O)Nc2ccccc2)C(c2ccc([N+](=O)[O-])cc2)NC(=S)N1 (stereo not drawn),3.5
O=C(CCS(=O)(=O)c1ccc(Cl)cc1)Nc1ccccc1F,2.0
CCc1cccc(N=Cc2c(O)c(C(=O)Nc3ccccc3)cc3ccccc23)c1,5.6
O=C(OCCN1CCCCC1)c1ccccc1F,-2.6
CCOC(=O)c1ccc(NC(=O)Cn2cccc2)cc1,-4.3
O=C1c2cccc3c(NCCO)ccc(c23)C(=O)N1c1ccc(Cl)cc1,140.1*
O=C(Oc1ccc(C2CCCCC2)cc1)c1ccccc1F,31.3*
Cc1nc2ccccc2c(C(=O)O)c1C(=O)O,-3.5
C=CCSc1nnc2c(n1)OC=Nc1ccc(Br)cc1-2,-7.1
